Several values for one entry are separate records, joined by “and”; a condition that tells them apart may be missing. Equal entries are not always repeated. Activity calls are given as the source filed them. Rule for the calls: active = hit-call score of the fitted dose curve at least 0.9, where 1 is the maximum; inactive = score below 0.9.

Read-out in the assay: Vascular cell adhesion molecule 1 (VCAM1), VCAM1 (gene 7412)
In words: BSK_LPS_VCAM1: BioMAP Diversity Plus: LPS Assay for Vascular cell adhesion molecule 1 (VCAM1) Biomarker Activity (AID 2283086). As to conditions: primary human HUVEC with PBMC; actives raise or lower the signal. On the procedure:
BSK_LPS is a cell-based, multiplexed-readout assay that uses umbilical vein endothelium and peripheral blood mononuclear cells, a human vascular primary cell co-culture, with measurements taken at 24 hours after chemical dosing in a 96-well plate.BSK_LPS_VCAM1 is an assay component measured in the BSK_LPS assay. It measures VCAM-1 antibody related to regulation of gene expression using ELISA technology.Data from the assay component BSK_LPS_VCAM1 was analyzed into 1 assay endpoint. This assay endpoint, BSK_LPS_VCAM1, was analyzed with bidirectional fitting relative to DMSO as the negative control and baseline of activity. Using a type of binding reporter, gain or loss-of-signal activity can be used to understand changes in the signaling as they relate to the gene VCAM1. Furthermore, this assay endpoint can be referred to as a primary readout, because this assay has produced multiple assay endpoints where this one serves a signaling function. To generalize the intended target to other relatable targets, this assay endpoint is annotated to the cell adhesion molecules intended target family, where the subfamily is Immunoglobulin CAM.
The levels of cell surface (or secreted, indicated by the prefix "s") biomarker endpoints were measured by ELISA. Overt cytotoxicity to cells in confluent adherent cultures (all systems other than the BT system) was assessed by measuring total protein levels using sulforhodamine B (SRB) staining in parallel cultures at the time of biomarker measurements, indicated as SRB endpoints. For proliferation assays for adherent cell types, individual cell types are cultured at sub-confluence and relative cell numbers quantified by SRB staining at time points optimized for each system (48 h: 3C and CASM3C systems; 72 h: BT and HDF3CGF systems; 96 h: SAg system). SRB was performed by staining cells with 0.1% SRB after fixation with 10% TCA and reading wells at 560 nm.Viability and proliferation of PBMC (T cells) was quantified by Alamar Blue reduction for the SAg and BT systems. For PBMC viability (referred to as PBMC Cytotoxicity within the assay endpoint names), cells were plated (75,000/well in a 96-well plate) and then chemical samples added for 1 h before addition of activators, SEB and TSST-1 (20 ng/mL final concentration each). Cells were incubated for 90 h. Then, Alamar Blue (20 uL/well) (Invitrogen, Cat DAL1100) was added for 6 h, and the plates were read with a fluorescence microplate reader at 546/580 nm (excitation/emission). For PBMC proliferation, cells were plated and activated as above but incubated for only 16 h prior to addition of Alamar Blue. Plates were read after 6 h.
Turning to `CCC1(C)C(=O)N(Cl)C(=O)N1Cl` (stereo not given), the outcome was inactive. Regarding `CC(C)c1cccc(C(C)C)c1N`, the result was inactive. Still for that read-out and setting: as for `O=C(O)C(F)(F)C(F)(F)C(F)(F)C(F)(F)C(=O)O`, the entry is “inactive”; as for `C1CNCCN1`, “inactive”.

What is called AC50 is the concentration giving half of the maximal activity seen. Take `CCCCCCCCCCCC(C)=O`: the AC50 was 30.8 µM (active).

Turning to `CC/C=C\C/C=C\C/C=C\CCCCCCCC(=O)OC`, the AC50 was 27.3 µM (active). In the case of `c1ccc2c(c1)[nH]c1ccccc12`, the outcome was inactive. The same measure, in the same setting: as for `CCCCCCOC(=O)CCCCC(=O)OCCCCCC`, the entry is “inactive”.

In the case of `Fc1ccc(Br)cc1`, the outcome was inactive.

As for `CCCCCCCCC(CO)CCCCCC` (stereo not given), the outcome was inactive.

As to `O=C(Oc1ccccc1)c1ccccc1C(=O)Oc1ccccc1`, the outcome was inactive.

In the case of `O=C1CCCCCCCCCCCN1`, the outcome was inactive.

Turning to `c1ccc2sc(SSN3CCOCC3)nc2c1`, the outcome was inactive. Still for that read-out and setting: the entry for `CCc1cccc(C)c1N(C(=O)CS(=O)(=O)O)C(C)COC` (stereo not given) is “inactive”. As for `C=CC(=O)OCC(C)OCC(C)OCC(C)OC(=O)C=C` (stereo not given), the AC50 was 8.45 µM (active).

`CCOC(=O)C1=NN(c2ccc(Cl)cc2Cl)C(C)(C(=O)OCC)C1` (stereo not given): the outcome was inactive. Same read-out and setting: as for `C=CC(=O)NCOCCCC`, the entry is “inactive”.

Take `Nc1ccc(C(=O)O)cc1`: the result was inactive. Still for that read-out and setting: the entry for `Cc1c(O)cccc1O` is “inactive”. The same measure, in the same setting: the entry for `Nc1cccc(N)n1` is “inactive”. `CCCCCCCCCCCC(=O)N(C)CC(=O)O`: the outcome was inactive. On the same count and under the same terms, as for `Nc1nc(N)nc(-c2ccccc2)n1`, the entry is “inactive”. On the same count and under the same terms, as for `CC(C)[N+](C)(CCOC(=O)C1c2ccccc2Oc2ccccc21)C(C)C`, the entry is “inactive”; as for `CC(C)CCCCCOC(=O)CS`, “inactive”. The same measure, in the same setting: the entry for `CCCCC1C(=O)N(c2ccccc2)N(c2ccccc2)C1=O` is “inactive”; for `Oc1ccc(/C=C/c2cc(O)cc(O)c2)cc1` it is “inactive”. In the case of `C=CC(=O)OCCCCCCCC(C)C`, the outcome was inactive. Same read-out and setting: the entry for `O=C1CCCCCCCCCCC1` is “inactive”. Same read-out and setting: the entry for `Cc1ccc([N+](=O)[O-])cc1N` is “inactive”; for `CC(Cl)COP(=O)(OCC(C)Cl)OCC(C)Cl` (stereo not given) it is “inactive”; for `Oc1ccccc1Cc1ccccc1O` it is “inactive”. On the same count and under the same terms, the entry for `CCOC(=O)C1=NOC(c2ccccc2)(c2ccccc2)C1` is “inactive”. `Oc1c(Cl)cc(Cl)c(Cl)c1Cl`: the AC50 was 20 µM (active). On to `CC(CCC(=O)O)(c1ccc(O)cc1)c1ccc(O)cc1`, for which the outcome was inactive. Take `C[N+](C)(C)CCCNS(=O)(=O)C(F)(F)C(F)(F)C(F)(F)C(F)(F)C(F)(F)C(F)(F)C(F)(F)C(F)(F)F`: the AC50 is 45 µM (active) and 49.6 µM (active). On to `CCCC(C)C(=O)OCC` (stereo not given), for which the outcome was inactive.

As to `C=CCCCCCCCCC=O`, the result was inactive.

With `C=C(C)C(=O)OCCCCCCCCCCCC`, the outcome was inactive. Take `c1ccc(Nc2cccc3ccccc23)cc1`: the AC50 is 32.5 µM (active) and 28.1 µM (active). For `C=CC(=O)NC(C)(C)C`, the result was inactive.

The values are drawn from PubChem BioAssay (EPA / NIEHS).
